Measurements reported in PubChem BioAssay (Tox21).
Where “and” joins values, the source holds several entries; their conditions need not be identical. Equal values may be shown once. Inconclusive results are not listed. Entries that show only a call come without a potency. The source holds several records for some structures; these can differ, active in one and inactive in another. Calls of active or inactive are those of the source. Calls follow the shape of the dose curve; as a rule, active = well fitted cell-killing curve with a large enough effect in the repeat runs; inconclusive = weak or mixed curves; inactive = flat fitted curve, though single readings scatter.

Experiment: qHTS RealTime-Glo MT Cell Viability Assay in HepG2 cells - 32 hour (AID 1224877); also: nearly all actives have a fitted effect of over 55% in size
Details: RealTime-Glo luminescence; series mostly up to 76.8 µM
Source text: U.S. Tox21 Program National Center for Advancing Translational Sciences [NCATS] NIH Chemical Genomics Center [NCGC] U.S. Environmental Protection Agency [EPA] National Institutes of Environmental Health Sciences [NIEHS] National Toxicology Program [NTP] U.S. Food and Drug Administration [FDA] Tox21 Assay Overview: Measure of cell viability is critical in the cell-base assay. Analysis of cell viability is necessary for the characterization of cell responses to cytotoxic drugs and environmental stress. A RealTime-Glo MT Cell Viability Assay to monitor cell viability in real time of continues cell culture during 40 hours of compound treatment was used to screen Tox21 10K library compounds in HepG2 cells. The RealTime-Glo MT Cell Viability Assay is a nonlytic, homogeneous, bioluminescent method to measure cell viability in real time using a simple, plate-based method. The assay involves adding NanoLuc luciferase and a cell-permeant prosubstrate to cells in culture. Viable cells reduce the proprietary prosubstrate to generate a substrate for NanoLuc luciferase. This substrate diffuses from cells into the surrounding culture medium, where it is rapidly used by the NanoLuc Enzyme to produce a luminescent signal. The signal correlates with the number of viable cells, making the assay well suited for cytotoxicity studies.
Tox21 Assay Protocol Summary: The mixture of HepG2 cell suspension and reagents were dispensed at 600cells/6 ul/well in 1536-well tissue culture treated black solid bottom plates using a Multidrop dispenser. After the assay plates were incubated at a 37 C/5% CO2 incubator for 5 hours, 23 nL of compounds dissolved in DMSO, positive and negative controls was transferred to the assay plate by a pintool work station. The plates were incubated at 37 C for 40 hours. The luminescence intensity were measured at 0h, 8h, 16h, 24h, 32h and 40h time points using ViewLux plate reader during compound treatment.
Potency is read from the fitted curve at half-maximal effect.

| Compound | Potency | activity change, negative = cytotoxic |
| --- | --- | --- |
| Clc1cccc(SC2CCNCC2)n1 | inactive | – |
| CC1Sc2c(C(=O)O)c(=O)c3cc(F)c(N4CCNCC4)cc3n21 (stereo not given) | inactive | – |
| O=Cc1ccc2c(c1)OCO2 | inactive | – |
| C=CC(=O)NCNC(=O)C=C | inactive | – |
| COC(C)(C)CCC[C@H](C)C/C=C/C(C)=C/C(=O)OC(C)C | inactive | – |
| Brc1ccc(Oc2ccccc2)cc1 | inactive | – |
| CC(=O)NC1CCSC1=O (stereo not given) | inactive | – |
| C=CC(C)=O | inactive | – |
| CCOP(=S)(OCC)Oc1cc(Cl)c(Br)cc1Cl | inactive | – |
| O=S1(=O)OC(c2cc(Br)c(O)c(Br)c2)(c2cc(Br)c(O)c(Br)c2)c2ccccc21 | inactive | – |
| Cl/C=C\C[N+]12CN3CN(CN(C3)C1)C2 | inactive | – |
| COc1c(C(C)(C)C)cc([N+](=O)[O-])c(C)c1[N+](=O)[O-] | inactive | – |
| CNC(C)Cc1ccccc1OC (stereo not given) | inactive | – |
| N#CCc1ccccc1 | inactive | – |
| COC1=CC(=O)O[C@@H](CCc2ccccc2)C1 | inactive | – |
| CC/C(=N\OC/C=C/Cl)C1=C(O)CC(C2CCOCC2)CC1=O (stereo not given) | inactive | – |
| ClCc1cccc(Cl)c1 | inactive | – |
| IC(I)=C(I)I | 436 nM (active) | – |
| CCOS(C)(=O)=O | inactive | – |
| O=C(NC(=O)c1c(F)cccc1F)Nc1cc(Cl)c(Oc2ncc(C(F)(F)F)cc2Cl)c(Cl)c1 | inactive | – |

| Compound | Potency | activity change, negative = cytotoxic |
| --- | --- | --- |
| C=CC(=O)OCC(C)C | inactive | – |
| CO/N=C(/C(=O)OC)c1ccccc1COc1ccccc1C | inactive | – |
| CN1C(=O)NC(=O)C(C)(C2=CCCCC2)C1=O (stereo not given) | inactive | – |
| CCOP(=O)(OCC)SCCSCC | inactive | – |
| O=C(O)CC(Cl)C(=O)O (stereo not given) | inactive | – |
| CCCN(CCC)c1c([N+](=O)[O-])cc(S(C)(=O)=O)cc1[N+](=O)[O-] | inactive | – |
| CCOC(=O)COc1cc(-c2nn(C)c(OC(F)F)c2Cl)c(F)cc1Cl | inactive | – |
| O=C(NCc1cccnc1)Nc1ccc([N+](=O)[O-])cc1 | inactive | – |
| O=S(=O)(Cl)c1ccccc1 | inactive | – |
| CCCC(Cn1cncn1)c1ccc(Cl)cc1Cl (stereo not given) | inactive | – |
| O=C(CCl)c1ccc(Cl)cc1Cl | inactive and 21.3 µM (active) | – |
| CC(C)(CCl)C(=O)Cl | inactive | – |
| CO[C@@H]1[C@H](OC(=O)NC(=O)CCl)CC[C@]2(CO2)[C@H]1[C@@]1(C)O[C@@H]1CC=C(C)C | – | 1.26% [at 15.8 µM] (inactive) |
| O=C(OC1CCCCC1)c1ccccc1C(=O)OC1CCCCC1 | inactive | – |
| CNP(=O)(OC)Oc1ccc(C(C)(C)C)cc1Cl (stereo not given) | inactive | – |
| O=C(Nc1ccccc1)Nc1cnns1 | inactive | – |
| NNC(=O)c1cccnc1 | inactive | – |
| CC(C)=CCOc1c2occc2cc2ccc(=O)oc12 | inactive | – |
| c1ccc(C2CC2)c(OCC2=NCCN2)c1 | inactive | – |
| COc1ccc(-c2ccccc2)cc1NNC(=O)OC(C)C | inactive | – |
